Bioassay records as filed in PubChem BioAssay.
An excerpt weighted towards active compounds, which were near 3.1% of everything screened.
FadD28 binding: M. tuberculosis FadD28 bisubstrate binding inhibition | FadD28 bisubstrate probe binding, fluorescence polarization | inhibition, % at 12.5 µM | hit rate 0.22% among 360,000; in the data active means inhibition above about 8.5%, passing the limit was not always enough
GDH-TPI counter-1: inhibits GDH-TPI coupling enzymes, artifact for Mtb FBA screen; hit rate 1.2% among 360,000; AID 588335; inhibition, % at 4.8 µM; GDH-TPI coupled enzyme counterscreen, NADH absorbance; in the data active means inhibition above about 30%
Mtb FBA inh: inhibits M. tuberculosis FBA enzyme. inhibition, % at 1 µM. P9WQA3. hit rate 2.3% among 360,000. purified M. tuberculosis FBA, fluorescence read-out
Target sequence (P9WQA3 whole entry, looked up): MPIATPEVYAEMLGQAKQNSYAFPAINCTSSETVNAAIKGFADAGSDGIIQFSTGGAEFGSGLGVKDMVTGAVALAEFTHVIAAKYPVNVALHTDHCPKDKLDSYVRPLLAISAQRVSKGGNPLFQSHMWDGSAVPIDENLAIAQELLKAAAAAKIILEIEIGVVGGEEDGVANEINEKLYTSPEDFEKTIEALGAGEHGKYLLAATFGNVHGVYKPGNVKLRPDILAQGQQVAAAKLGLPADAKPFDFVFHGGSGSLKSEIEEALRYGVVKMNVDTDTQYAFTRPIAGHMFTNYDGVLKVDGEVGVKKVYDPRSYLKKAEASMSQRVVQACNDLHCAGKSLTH
BioA inh: inhibitors of Mycobacterium tuberculosis BioA enzyme; purified M. tuberculosis BioA enzyme, plate reader; inhibition, % at 9.99 µM; hit rate 0.096% among 360,000; in the data active means inhibition above about 40%
SARS 3CLpro inh: SARS-CoV 3CLpro protease inhibition. P0C6X7. recombinant SARS-CoV 3CLpro, quenched FRET peptide cleavage. inhibition, % at 6 µM. hit rate 0.14% among 290,000. AID 1706; in the data active means inhibition above about 12%
Mtb FBA confirm: Mtb FBA inhibition, confirmed | shares compounds with Mtb FBA inh | purified M. tuberculosis FBA, fluorescence read-out | inhibition, % at 1 µM | hit rate 78% among 5,600
GDH-TPI counter-2: GDH-TPI inhibition counter-screen for FBA inhibitors; shares compounds with Mtb FBA inh; GDH-TPI coupled enzyme counterscreen, fluorescence; inhibition, % at 1 µM; hit rate 81% among 5,600; in the data active means inhibition above about 10%
Large screens that a line does not name were inactive (follow-up assays come after a bar, where shown). Unless noted, no stated cut-off is given here; in the data, active means inhibition above about 27%; inactive means the rest.

CCCc1cc(=O)oc2cc(C)cc(OCC(=O)N3CCC(C(=O)O)CC3)c12	Mtb FBA inh 96.5 | Mtb FBA confirm 72.7 | GDH-TPI counter-2 64.7
C[C@H]1CCCCO[C@@H](CN(C)C(=O)Nc2ccccc2)[C@@H](C)CN([C@@H](C)CO)C(=O)c2cc(NS(=O)(=O)c3ccc(Cl)cc3)ccc2O1	none (no result: FadD28 binding, GDH-TPI counter-1, Mtb FBA inh, SARS 3CLpro inh)
COCCCn1c(CCC(=O)O)ccc1-c1cccs1	Mtb FBA inh 34 | Mtb FBA confirm 34 | GDH-TPI counter-2 26
C[C@H](CO)N1C[C@H](C)[C@H](CN(C)S(=O)(=O)c2cn(C)cn2)Oc2ccc(NC(=O)CCN3CCOCC3)cc2C1=O	none (no result: FadD28 binding, GDH-TPI counter-1, Mtb FBA inh, SARS 3CLpro inh)
C[C@@H]1CN([C@H](C)CO)C(=O)c2cc(NC(=O)c3ccncc3)ccc2O[C@H]1CN(C)S(C)(=O)=O	none (no result: FadD28 binding, GDH-TPI counter-1, Mtb FBA inh, SARS 3CLpro inh)
Cc1ccc(NC(=O)Cn2nc(C)c([N+](=O)[O-])c2C)cc1C	Mtb FBA inh 36 | Mtb FBA confirm inactive | GDH-TPI counter-2 inactive
N#C[C@@H]1[C@@H](c2ccc(C3=CCCC3)cc2)[C@@H](CO)N1C(=O)NC1CCCC1	none (no result: FadD28 binding, GDH-TPI counter-1, Mtb FBA inh, SARS 3CLpro inh)
O=[N+]([O-])c1ccc(N2N=C(c3ccccc3)CC2c2ccccc2O)cc1 (stereo not given)	none (no result: BioA inh)
Cn1c(=O)c2nc(Cl)c(-c3ccccc3)nc2n(C)c1=O	Mtb FBA inh 33 (no result: BioA inh) | Mtb FBA confirm 152 | GDH-TPI counter-2 105
Nc1c(C(=O)NCCN2CCOCC2)c2nc3ccccc3nc2n1-c1cccc(F)c1	Mtb FBA inh 104 | Mtb FBA confirm inactive | GDH-TPI counter-2 inactive
Cc1cccc(NC(=O)CNC(=O)COC(=O)C2CC2C)c1C (stereo not given)	Mtb FBA inh 29.6 (no result: SARS 3CLpro inh) | Mtb FBA confirm inactive | GDH-TPI counter-2 inactive
C[C@@H]1CN([C@H](C)CO)C(=O)c2cc(/C=C/c3ccccc3)cnc2O[C@H]1CN(C)C(=O)NC1CCCCC1	Mtb FBA inh 60 (no result: SARS 3CLpro inh) | Mtb FBA confirm 75 | GDH-TPI counter-2 70
CCN1CCN(S(=O)(=O)c2ccc3c4c(cccc24)C(=O)N3CC)CC1	Mtb FBA inh 29 (no result: SARS 3CLpro inh) | Mtb FBA confirm 158 | GDH-TPI counter-2 149
c1ccc(Nc2nc(NCC3CCCO3)c3ccccc3n2)cc1 (stereo not given)	none
C[C@@H]1CN([C@@H](C)CO)C(=O)c2cc(NS(=O)(=O)c3ccccc3)ccc2O[C@@H](C)CCCCO[C@H]1CN(C)C(=O)CCC(F)(F)F	none (no result: FadD28 binding, GDH-TPI counter-1, Mtb FBA inh, SARS 3CLpro inh)
CO[C@@H](CN(C)Cc1cc(F)ccc1F)[C@@H](C)CN(C(=O)Nc1ccc(F)cc1)[C@@H](C)CO	none (no result: FadD28 binding, GDH-TPI counter-1, Mtb FBA inh, SARS 3CLpro inh)
Cc1c(Cc2ccccc2)c(=O)oc2cc(OCC(=O)N[C@@H](Cc3ccccc3)C(=O)O)ccc12	Mtb FBA inh 92.1 | Mtb FBA confirm 165.5 | GDH-TPI counter-2 135.8
Cc1ccc(C(=O)Nc2nnc(NC(=S)Nc3ccccc3)s2)cc1	none
C[C@@H]1CN([C@@H](C)CO)C(=O)Cc2cc(NC(=O)Cc3cn(C)c4ccccc34)ccc2O[C@H]1CN(C)C(=O)Nc1ccc2c(c1)OCO2	none (no result: FadD28 binding, GDH-TPI counter-1, Mtb FBA inh, SARS 3CLpro inh)
COc1ccccc1N1CCN(C(=O)COc2cc(C)cc3oc(=O)cc(C)c23)CC1	none
CCN(CC)Cc1c(O)ccc2c(=O)c(-c3ccccc3)coc12	Mtb FBA inh 69.4 | Mtb FBA confirm 61.4 | GDH-TPI counter-2 42.8
CCN(CC)C(=O)[C@H]1C[C@H](CC(=O)NCCCOC)C(=O)N2CCc3c([nH]c4cc(-c5ccco5)ccc34)[C@]12C	Mtb FBA inh 43 (no result: SARS 3CLpro inh) | Mtb FBA confirm 59 | GDH-TPI counter-2 31
CCN1C(=O)c2cccc3c(S(=O)(=O)N4CCNCC4)ccc1c23	Mtb FBA inh 28 (no result: SARS 3CLpro inh) | Mtb FBA confirm 73 | GDH-TPI counter-2 65
COc1ccc(CNC(=O)C[C@H]2C[C@H](C(=O)N3CCCCC3)[C@@]3(C)c4[nH]c5cc(-c6ccco6)ccc5c4CCN3C2=O)cc1OC	Mtb FBA inh 28 (no result: SARS 3CLpro inh) | Mtb FBA confirm 79 | GDH-TPI counter-2 56
O=C(NCCCN1CCCC1)c1ccc2c(c1)N(Cc1ccccc1)CCS2	Mtb FBA inh 96 | Mtb FBA confirm 153 | GDH-TPI counter-2 147
Nc1nc2ccccc2cc1-c1cccs1	Mtb FBA inh 69 | Mtb FBA confirm 76 | GDH-TPI counter-2 62
Cc1c(Cc2ccccc2)c(=O)oc2cc(OCC(=O)NCc3ccccn3)ccc12	Mtb FBA inh 78.2 | Mtb FBA confirm 87.8 | GDH-TPI counter-2 70.2
CNC[C@@H]1Oc2ccc(NC(=O)Nc3ccc(C(F)(F)F)cc3)cc2CC(=O)N([C@H](C)CO)C[C@H]1C	none (no result: FadD28 binding, GDH-TPI counter-1, Mtb FBA inh, SARS 3CLpro inh)
C[C@@H]1CN([C@H](C)CO)C(=O)c2cccc(N(C)C)c2O[C@H]1CN(C)Cc1ccc(C(=O)Nc2ccccc2N)cc1	none (no result: FadD28 binding, GDH-TPI counter-1, Mtb FBA inh, SARS 3CLpro inh)
CCOC(=O)C1CCN(C(=O)CCc2c(C)nc3ncnn3c2C)CC1	none
CNC[C@@H]1Oc2cc(C#CC3(O)CCCC3)ccc2S(=O)(=O)N([C@@H](C)CO)C[C@@H]1C	none (no result: FadD28 binding, GDH-TPI counter-1, Mtb FBA inh, SARS 3CLpro inh)
COc1cccc(NC(=O)C[C@H]2CC[C@@H]3[C@H](COc4ccc(NC(=O)C5CCOCC5)cc4C(=O)N3C)O2)c1	none (no result: FadD28 binding, GDH-TPI counter-1, Mtb FBA inh, SARS 3CLpro inh)
CNC(=O)C[C@H]1CC[C@@H]2[C@H](COc3ccc(NC(=O)Nc4ccc(Cl)cc4)cc3C(=O)N2C)O1	none (no result: FadD28 binding, GDH-TPI counter-1, Mtb FBA inh, SARS 3CLpro inh)
CCOC(=O)c1[nH]c2ccc(C(=O)OC)cc2c1C(=O)OCC	Mtb FBA inh 46 | Mtb FBA confirm 114 | GDH-TPI counter-2 93
CN1CCc2c(n(CC(O)CNCc3ccccc3)c3ccccc23)C1=O (stereo not given)	none (no result: BioA inh)
COc1cccc(-c2c(C(=O)O)cc(O)c3ccc(OC)cc23)c1	Mtb FBA inh 34 (no result: SARS 3CLpro inh) | Mtb FBA confirm inactive | GDH-TPI counter-2 inactive
C[C@@H]1CCCCO[C@@H](CN(C)S(=O)(=O)c2cccs2)[C@H](C)CN([C@@H](C)CO)C(=O)c2cc(NC(=O)Nc3ccc(C(F)(F)F)cc3)ccc2O1	none (no result: FadD28 binding, GDH-TPI counter-1, Mtb FBA inh, SARS 3CLpro inh)
O=C(C[C@H]1C=C[C@H](NC(=O)C2CCOCC2)[C@H](CO)O1)NCC1CC1	none (no result: FadD28 binding, GDH-TPI counter-1, Mtb FBA inh, SARS 3CLpro inh)
N#Cc1c(NCCCO)nc(NCc2ccccc2)c2c1CCN(Cc1ccccc1)C2	Mtb FBA inh 32 (no result: BioA inh) | Mtb FBA confirm 116 | GDH-TPI counter-2 108
C[C@@H]1CN([C@H](C)CO)C(=O)c2cc(NC(=O)C3CCCCC3)ccc2O[C@H]1CN(C)S(=O)(=O)c1ccc(Cl)cc1	none (no result: FadD28 binding, GDH-TPI counter-1, Mtb FBA inh, SARS 3CLpro inh)
Cc1nc(-c2cccc(S(=O)(=O)N3CCCC(C)C3)c2)cs1 (stereo not given)	none (no result: BioA inh)
Cn1c(=O)nc2n(Cc3ccccc3)c3ccccc3cc-2c1=O	Mtb FBA inh 85 (no result: BioA inh) | Mtb FBA confirm 72 | GDH-TPI counter-2 52
O=C(O)c1cc2nccc(-c3ccco3)n2n1	GDH-TPI counter-1 36, Mtb FBA inh 32 | Mtb FBA confirm 122 | GDH-TPI counter-2 98
CC(/C=C/c1ccccc1)=N/NC(=O)c1cnccn1	none (no result: BioA inh)
CC(C)Cc1cc(-c2ccco2)c(C#N)c(N)n1	Mtb FBA inh 54 | Mtb FBA confirm 169 | GDH-TPI counter-2 145
